Several values for one entry are separate records, joined by “and”; a condition that tells them apart may be missing. Equal values may be shown once. Results filed as inconclusive are left out. Values without a mark were called inactive. Activity calls are given as the source filed them. Calls come from the whole dose curve; as a rule, active = well fitted curve in the direction sought with a large enough effect in the repeat runs; inconclusive = weak or mixed curves; inactive = no such curve, though single readings can be large; an effect the other way counts as inactive or inconclusive.
What follows are compounds tested against Cytochrome P450 2D6 (Homo sapiens) (UniProt P10635) (assay: Cytochrome P450 family 2 subfamily D member 6 (CYP2D6) small molecule antagonists: luciferase biochemical (cell-free) qHTS assay (AID 1645840)). Conditions: P450-Glo CYP2D6 enzyme, luciferin luminescence, 1 h; series mostly up to 57.4 µM; activity change, negative = inhibition: at the top concentration.
Summary of the method: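 P450-Glo CYP2D6 system: proluciferin substrate converted by enzyme to luciferin, read by luminescence proportional to activity. Enzyme-substrate mix with compound 10 min at room temperature, then NADPH regeneration 1 h before detection reagent.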
% is set by controls: 0 for no effect and ±100 for the full control effect; potency is the fitted concentration of half-maximal effect.
Note: nearly all actives have a fitted effect of over 55% in size.

Cytochrome P450 2D6 (Homo sapiens), sequence (P10635 whole entry, looked up): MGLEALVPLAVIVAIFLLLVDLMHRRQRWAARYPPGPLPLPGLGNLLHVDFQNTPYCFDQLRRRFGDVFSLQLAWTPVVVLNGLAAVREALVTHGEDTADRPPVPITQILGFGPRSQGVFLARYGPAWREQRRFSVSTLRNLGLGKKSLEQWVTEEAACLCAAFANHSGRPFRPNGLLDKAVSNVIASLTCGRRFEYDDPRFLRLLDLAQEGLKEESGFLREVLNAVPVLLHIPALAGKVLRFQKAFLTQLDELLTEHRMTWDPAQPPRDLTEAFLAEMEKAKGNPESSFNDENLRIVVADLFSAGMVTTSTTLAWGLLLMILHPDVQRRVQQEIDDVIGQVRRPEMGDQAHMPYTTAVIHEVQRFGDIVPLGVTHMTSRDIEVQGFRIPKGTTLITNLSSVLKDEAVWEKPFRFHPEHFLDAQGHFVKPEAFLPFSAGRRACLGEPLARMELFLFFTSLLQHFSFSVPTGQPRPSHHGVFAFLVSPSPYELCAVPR

Row | SMILES | activity change, negative = inhibition [%] | Potency
1 | Cn1c(N2CCCCS2(=O)=O)nc(C(=O)NCc2ccc(F)cc2)c(O)c1=O | 12.4 | –
2 | O=C(NC1CCOCC1)c1ccc(-c2cc(-c3cn[nH]c3-c3ccccn3)ccn2)cc1 | 0.961 | –
3 | Cc1ccc(Nc2cc(-c3cccc(N4C(=O)c5ccccc5C4=O)c3)ncn2)cc1NS(C)(=O)=O | -4.74 | –
4 | NC(=O)c1cccc(-c2cc(Nc3ccc(OC(F)(F)F)cc3)ncn2)c1 | – | 26.8 µM (active)
5 | CCOC(=O)C1=C(N)Oc2ccc(Br)cc2C1C(C#N)C(=O)OCC (stereo not drawn) | – | 13.5 µM (active) and 16.9 µM (active) and 23.9 µM (active)
6 | O=C(O)CCC1CCC(c2cc(F)ccc2F)(S(=O)(=O)c2ccc(Cl)cc2)CC1 (stereo not drawn) | 0.398 | –
7 | CC(C)(C)c1cc(C(=O)O)c(NC(=O)Nc2ccc3[nH]ncc3c2)s1 | – | 3.38 µM (active)
8 | COc1ccc2c(Oc3ccc(NC(=O)c4c(C)n(CC(C)(C)O)n(-c5ccccc5)c4=O)cc3F)ccnc2c1 | -25.7 | –
9 | CCS(=O)(=O)N1CC(CC#N)(n2cc(-c3ncnc4[nH]ccc34)cn2)C1 | -2.56 | –
10 | Cc1nc(N)sc1-c1ccnc(Nc2ccc(N3CCOCC3)cc2)n1 | 4.29 | –
11 | CC(C)n1nc(-c2ccc3oc(N)nc3c2)c2c(N)ncnc21 | 2.31 | –
12 | COc1cc2ncnc(-n3nc(-c4ccccn4)nc3N)c2cc1OC | – | 7.56 µM (active)
13 | Cc1ccn(-c2ccc(-c3ncco3)cc2)c(=O)c1-c1ccc2nc(N)ncc2c1 | – | 16.9 µM (active)
14 | COC1CCC(N(C(=O)C2CCC(C)CC2)c2cc(C3=CCCCC3)sc2C(=O)O)CC1 (stereo not drawn) | -18.3 | –

Each compound was assayed against Cytochrome P450 2C9 (Homo sapiens) (UniProt P11712) (assay: Cytochrome P450 family 2 subfamily C member 9 (CYP2C9) small molecule antagonists: luciferase biochemical (cell-free) qHTS assay (AID 1645842)). Conditions: P450-Glo CYP2C9 enzyme assay, luciferin luminescence; series mostly up to 57.4 µM; activity change, negative = inhibition: at the top concentration.
Summary of the method: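 P450-Glo CYP2C9 system: proluciferin substrate with enzyme in mix containing 0.4% BSA, 10 min at room temperature, then NADPH regeneration solution added and incubated 1 h at 37C. Detection reagent stopped reaction; luminescence read after 20 min as RLU.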

Cytochrome P450 2C9 (Homo sapiens), sequence (P11712 whole entry, looked up): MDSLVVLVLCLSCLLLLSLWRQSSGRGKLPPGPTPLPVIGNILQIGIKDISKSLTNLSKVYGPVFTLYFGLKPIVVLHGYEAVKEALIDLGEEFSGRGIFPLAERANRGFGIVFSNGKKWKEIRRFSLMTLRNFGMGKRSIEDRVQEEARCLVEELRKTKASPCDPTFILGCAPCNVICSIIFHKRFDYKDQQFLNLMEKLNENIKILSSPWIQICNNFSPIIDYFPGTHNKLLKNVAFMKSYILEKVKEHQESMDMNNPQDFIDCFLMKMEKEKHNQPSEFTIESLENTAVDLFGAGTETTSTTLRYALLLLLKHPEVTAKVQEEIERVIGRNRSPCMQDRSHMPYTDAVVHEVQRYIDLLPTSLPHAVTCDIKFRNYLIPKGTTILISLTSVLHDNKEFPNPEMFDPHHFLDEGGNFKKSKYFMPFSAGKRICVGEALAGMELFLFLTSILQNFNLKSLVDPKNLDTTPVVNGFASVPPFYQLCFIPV

Row | SMILES | activity change, negative = inhibition [%] | Potency
15 | Cn1c(N2CCCCS2(=O)=O)nc(C(=O)NCc2ccc(F)cc2)c(O)c1=O | -1.91 | –
16 | Cc1ccc(Nc2cc(-c3cccc(N4C(=O)c5ccccc5C4=O)c3)ncn2)cc1NS(C)(=O)=O | – | 1.07 µM (active)
17 | NC(=O)c1cccc(-c2cc(Nc3ccc(OC(F)(F)F)cc3)ncn2)c1 | – | 15.1 µM (active)
18 | CCOC(=O)C1=C(N)Oc2ccc(Br)cc2C1C(C#N)C(=O)OCC (stereo not drawn) | – | 6.01 µM (active) and 12 µM (active) and 10.7 µM (active)
19 | Cc1ccc(C(C)(O)c2nc3ccccc3s2)c(C)c1 (stereo not drawn) | – | 3.01 µM (active)
20 | CON=C(C(=O)N[C@@H]1C(=O)N2C(C(=O)OCOC(=O)C(C)(C)C)=C(C=Cc3scnc3C)CS[C@H]12)c1csc(N)n1 | – | 12 µM (active)
21 | CC(C)(C)c1cc(C(=O)O)c(NC(=O)Nc2ccc3[nH]ncc3c2)s1 | – | 0.477 µM (active)
22 | COc1ccc2c(Oc3ccc(NC(=O)c4c(C)n(CC(C)(C)O)n(-c5ccccc5)c4=O)cc3F)ccnc2c1 | – | 23.9 µM (active)
23 | CCS(=O)(=O)N1CC(CC#N)(n2cc(-c3ncnc4[nH]ccc34)cn2)C1 | -14.3 | –
24 | O=C1C[C@@H](c2ccc(O)cc2)Oc2cc(O)cc(O)c21 | – | 5.35 µM (active)
25 | COC[C@@H](c1ccc(C(F)(F)F)cc1)N1CCN(C2(C)CCN(C(=O)c3c(C)ncnc3C)CC2)C[C@H]1C | 4.35 | –
26 | COc1cc2c(cc1OC)CN(CCc1ccc(NC(=O)c3cc(OC)c(OC)cc3NC(=O)c3cnc4ccccc4c3)cc1)CC2 | 8.8 | –
27 | Cc1nc(N)sc1-c1ccnc(Nc2ccc(N3CCOCC3)cc2)n1 | – | 6.01 µM (active)
28 | O=C(Nc1cccc(Br)c1)c1cccc(S(=O)(=O)N2CCCCCC2)c1 | – | 6.01 µM (active)
29 | CC(C)(C)NC(=O)Nc1cccc(Nc2ncc(F)c(NC(C)(C)CO)n2)c1 | – | 23.9 µM (active)
30 | C[C@H](NC(=O)c1sccc1OCc1ccc(Cl)cc1)c1ccccc1 | – | 0.952 µM (active)
31 | COc1cc(NC(=O)c2ccc(-c3ccc(Cl)cc3)o2)cc(OC)c1 | – | 8.49 µM (active)
32 | O=C(CCN1CCN(C(=O)OCc2cc(Cl)cc(Cl)c2)CC1)c1ccc2[nH]c(=O)oc2c1 | – | 7.56 µM (active)
33 | CC1CCC(C(=O)N(c2cc(C#CC(C)(C)C)sc2C(=O)O)C2CCC(O)CC2)CC1 (stereo not drawn) | -26.7 | –

Source: PubChem BioAssay (NCATS)
